Measurements taken from ChEMBL document CHEMBL2218924, “A broad activity screen in support of a chemogenomic map for kinase signalling research and drug discovery” (Biochem J, 2013).

Assays:
[1] = target: T1, Ephrin type-A receptor 3 (Homo sapiens) (UniProt P29320); details: at 10 µM
T1 sequence (whole entry): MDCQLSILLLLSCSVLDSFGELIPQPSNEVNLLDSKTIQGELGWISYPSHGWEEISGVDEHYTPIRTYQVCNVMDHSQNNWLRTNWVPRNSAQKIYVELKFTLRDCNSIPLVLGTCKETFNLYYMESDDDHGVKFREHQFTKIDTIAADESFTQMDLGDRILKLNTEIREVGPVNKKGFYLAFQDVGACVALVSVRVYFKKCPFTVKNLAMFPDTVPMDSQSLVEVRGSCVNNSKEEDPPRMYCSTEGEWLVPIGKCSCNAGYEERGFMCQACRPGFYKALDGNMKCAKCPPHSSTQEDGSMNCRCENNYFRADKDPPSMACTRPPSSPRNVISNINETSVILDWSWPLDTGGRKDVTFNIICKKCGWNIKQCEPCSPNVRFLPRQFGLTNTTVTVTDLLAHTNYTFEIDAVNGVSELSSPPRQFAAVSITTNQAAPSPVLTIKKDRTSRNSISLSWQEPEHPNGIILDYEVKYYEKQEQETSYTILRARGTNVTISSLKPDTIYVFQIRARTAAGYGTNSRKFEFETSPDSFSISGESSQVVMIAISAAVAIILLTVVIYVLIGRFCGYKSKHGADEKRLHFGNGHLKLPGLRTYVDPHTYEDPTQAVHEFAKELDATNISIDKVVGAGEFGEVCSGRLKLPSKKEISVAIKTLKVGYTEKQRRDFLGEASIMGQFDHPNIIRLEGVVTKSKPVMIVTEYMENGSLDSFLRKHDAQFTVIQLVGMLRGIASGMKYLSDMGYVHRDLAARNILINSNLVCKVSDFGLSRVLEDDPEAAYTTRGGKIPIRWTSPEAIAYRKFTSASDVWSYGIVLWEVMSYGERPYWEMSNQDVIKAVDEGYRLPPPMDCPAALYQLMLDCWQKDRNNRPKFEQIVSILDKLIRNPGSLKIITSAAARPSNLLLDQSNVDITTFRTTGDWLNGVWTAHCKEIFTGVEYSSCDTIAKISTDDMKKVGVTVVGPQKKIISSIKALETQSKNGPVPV

[2] = target: Ephrin type-A receptor 4 (Homo sapiens) (UniProt P54764); details: at 1 µM
Chain of Ephrin type-A receptor 4 (Homo sapiens) (P54764 whole entry): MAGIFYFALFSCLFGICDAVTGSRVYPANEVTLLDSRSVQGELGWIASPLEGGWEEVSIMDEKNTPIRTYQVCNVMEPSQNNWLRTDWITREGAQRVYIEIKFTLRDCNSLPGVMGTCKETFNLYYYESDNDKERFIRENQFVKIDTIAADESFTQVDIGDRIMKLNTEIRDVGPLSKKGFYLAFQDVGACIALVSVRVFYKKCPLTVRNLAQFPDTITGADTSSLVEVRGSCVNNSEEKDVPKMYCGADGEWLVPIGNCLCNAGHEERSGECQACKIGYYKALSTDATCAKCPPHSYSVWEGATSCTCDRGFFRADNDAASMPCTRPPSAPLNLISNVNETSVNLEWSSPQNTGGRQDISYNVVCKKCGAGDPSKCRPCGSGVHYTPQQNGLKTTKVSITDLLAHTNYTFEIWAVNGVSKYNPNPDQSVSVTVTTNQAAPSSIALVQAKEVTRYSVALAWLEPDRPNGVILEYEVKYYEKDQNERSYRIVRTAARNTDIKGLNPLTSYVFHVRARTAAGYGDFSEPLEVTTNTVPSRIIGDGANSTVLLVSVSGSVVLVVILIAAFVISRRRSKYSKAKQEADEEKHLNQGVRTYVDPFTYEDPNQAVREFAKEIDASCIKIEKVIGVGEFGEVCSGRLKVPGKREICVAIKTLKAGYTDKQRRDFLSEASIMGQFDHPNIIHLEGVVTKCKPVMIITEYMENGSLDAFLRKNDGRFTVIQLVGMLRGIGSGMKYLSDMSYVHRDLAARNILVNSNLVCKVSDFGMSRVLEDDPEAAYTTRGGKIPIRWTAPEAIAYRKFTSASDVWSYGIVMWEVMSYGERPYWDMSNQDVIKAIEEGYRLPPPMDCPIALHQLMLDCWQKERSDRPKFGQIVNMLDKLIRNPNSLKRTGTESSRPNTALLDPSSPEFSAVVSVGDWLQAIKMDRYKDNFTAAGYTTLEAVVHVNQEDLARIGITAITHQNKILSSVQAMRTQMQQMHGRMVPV

[3] = target: Ephrin type-A receptor 4 (Homo sapiens) (UniProt P54764); details: at 10 µM
[4] = target: Ephrin type-A receptor 5 (Homo sapiens) (UniProt P54756); details: at 1 µM
Chain of Ephrin type-A receptor 5 (Homo sapiens) (P54756 whole entry): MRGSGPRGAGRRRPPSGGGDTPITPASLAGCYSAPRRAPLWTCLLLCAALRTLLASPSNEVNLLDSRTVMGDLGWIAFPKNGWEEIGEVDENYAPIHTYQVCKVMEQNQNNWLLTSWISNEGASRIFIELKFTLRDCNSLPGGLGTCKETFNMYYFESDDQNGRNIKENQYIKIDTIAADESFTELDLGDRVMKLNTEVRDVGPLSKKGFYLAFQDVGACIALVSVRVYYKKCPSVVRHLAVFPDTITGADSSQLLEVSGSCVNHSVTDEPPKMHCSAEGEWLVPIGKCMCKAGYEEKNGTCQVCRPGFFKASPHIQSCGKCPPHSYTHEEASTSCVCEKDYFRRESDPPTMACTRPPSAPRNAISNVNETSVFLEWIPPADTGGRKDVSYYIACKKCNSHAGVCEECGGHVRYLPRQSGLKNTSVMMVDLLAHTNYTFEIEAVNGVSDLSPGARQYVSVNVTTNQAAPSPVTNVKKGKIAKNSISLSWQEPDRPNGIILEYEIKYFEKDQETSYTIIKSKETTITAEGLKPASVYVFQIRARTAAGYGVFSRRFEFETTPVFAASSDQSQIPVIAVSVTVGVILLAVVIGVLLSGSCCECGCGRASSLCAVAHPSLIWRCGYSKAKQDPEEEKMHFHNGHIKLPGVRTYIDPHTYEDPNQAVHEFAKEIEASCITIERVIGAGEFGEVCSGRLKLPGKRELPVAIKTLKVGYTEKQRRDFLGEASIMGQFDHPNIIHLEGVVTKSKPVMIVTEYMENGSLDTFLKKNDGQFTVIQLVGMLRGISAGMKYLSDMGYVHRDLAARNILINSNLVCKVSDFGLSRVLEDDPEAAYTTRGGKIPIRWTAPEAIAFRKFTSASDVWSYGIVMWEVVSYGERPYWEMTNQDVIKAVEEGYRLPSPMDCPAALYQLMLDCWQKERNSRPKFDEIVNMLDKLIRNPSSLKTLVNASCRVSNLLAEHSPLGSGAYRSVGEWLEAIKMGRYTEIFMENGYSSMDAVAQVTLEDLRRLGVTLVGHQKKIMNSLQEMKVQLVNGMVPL

[5] = target: Ephrin type-A receptor 5 (Homo sapiens) (UniProt P54756); details: at 10 µM
[6] = target: Ephrin type-A receptor 7 (Homo sapiens) (UniProt Q15375); details: at 1 µM
Chain of Ephrin type-A receptor 7 (Homo sapiens) (Q15375 28-998 limits assumed): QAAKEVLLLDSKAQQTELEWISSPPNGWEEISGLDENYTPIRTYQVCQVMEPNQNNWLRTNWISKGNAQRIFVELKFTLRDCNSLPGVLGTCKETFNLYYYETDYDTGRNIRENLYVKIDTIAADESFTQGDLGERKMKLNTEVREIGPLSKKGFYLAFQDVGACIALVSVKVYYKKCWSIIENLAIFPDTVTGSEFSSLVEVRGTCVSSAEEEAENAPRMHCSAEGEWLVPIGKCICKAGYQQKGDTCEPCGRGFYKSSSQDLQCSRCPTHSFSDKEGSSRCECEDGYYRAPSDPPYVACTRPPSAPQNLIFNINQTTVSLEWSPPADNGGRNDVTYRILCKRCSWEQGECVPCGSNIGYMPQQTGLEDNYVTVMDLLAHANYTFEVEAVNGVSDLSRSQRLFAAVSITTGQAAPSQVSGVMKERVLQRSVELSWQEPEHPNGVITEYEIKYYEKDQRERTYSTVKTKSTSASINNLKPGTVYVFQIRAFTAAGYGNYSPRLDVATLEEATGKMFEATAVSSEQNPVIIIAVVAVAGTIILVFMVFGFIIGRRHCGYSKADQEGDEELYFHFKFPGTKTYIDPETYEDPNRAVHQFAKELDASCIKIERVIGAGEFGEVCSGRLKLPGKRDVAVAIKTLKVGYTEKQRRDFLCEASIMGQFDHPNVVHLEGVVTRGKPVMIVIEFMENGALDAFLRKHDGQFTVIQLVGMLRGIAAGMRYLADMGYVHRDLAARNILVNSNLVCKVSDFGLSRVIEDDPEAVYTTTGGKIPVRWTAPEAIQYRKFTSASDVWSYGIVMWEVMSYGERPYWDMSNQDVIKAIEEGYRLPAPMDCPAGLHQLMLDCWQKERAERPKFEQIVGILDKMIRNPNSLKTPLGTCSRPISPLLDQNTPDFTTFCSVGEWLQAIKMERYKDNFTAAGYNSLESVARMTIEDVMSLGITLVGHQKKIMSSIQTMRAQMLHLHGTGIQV

[7] = target: Ephrin type-A receptor 7 (Homo sapiens) (UniProt Q15375); details: at 10 µM
[8] = target: T2, Ephrin type-A receptor 8 (Homo sapiens) (UniProt P29322); details: at 1 µM
T2 sequence (whole entry): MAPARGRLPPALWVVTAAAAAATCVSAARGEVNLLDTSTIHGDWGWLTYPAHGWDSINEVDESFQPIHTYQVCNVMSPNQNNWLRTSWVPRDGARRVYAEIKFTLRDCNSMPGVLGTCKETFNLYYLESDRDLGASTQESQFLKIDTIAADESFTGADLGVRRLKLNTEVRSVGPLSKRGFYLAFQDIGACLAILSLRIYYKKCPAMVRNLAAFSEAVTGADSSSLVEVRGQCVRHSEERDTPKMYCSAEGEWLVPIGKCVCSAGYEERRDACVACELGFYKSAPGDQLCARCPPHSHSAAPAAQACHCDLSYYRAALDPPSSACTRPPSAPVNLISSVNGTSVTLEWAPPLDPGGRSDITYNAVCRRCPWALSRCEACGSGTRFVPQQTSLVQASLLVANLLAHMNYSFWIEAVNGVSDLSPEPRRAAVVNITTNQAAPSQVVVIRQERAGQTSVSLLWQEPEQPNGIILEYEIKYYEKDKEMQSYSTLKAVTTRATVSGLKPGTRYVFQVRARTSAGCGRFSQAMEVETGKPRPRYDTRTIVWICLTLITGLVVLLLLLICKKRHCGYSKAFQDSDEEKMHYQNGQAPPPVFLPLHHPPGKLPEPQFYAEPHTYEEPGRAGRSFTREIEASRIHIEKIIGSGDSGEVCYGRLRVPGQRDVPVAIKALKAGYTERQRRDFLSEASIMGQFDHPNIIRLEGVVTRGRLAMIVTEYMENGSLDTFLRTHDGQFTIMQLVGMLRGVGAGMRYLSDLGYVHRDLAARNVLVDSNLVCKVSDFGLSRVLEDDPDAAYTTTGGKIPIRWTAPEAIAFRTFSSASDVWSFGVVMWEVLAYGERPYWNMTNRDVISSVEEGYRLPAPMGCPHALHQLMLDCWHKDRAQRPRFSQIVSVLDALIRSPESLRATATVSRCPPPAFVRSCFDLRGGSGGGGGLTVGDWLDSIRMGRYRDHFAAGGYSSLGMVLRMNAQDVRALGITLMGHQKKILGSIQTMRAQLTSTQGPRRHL

[9] = target: T2, Ephrin type-A receptor 8 (Homo sapiens); details: at 10 µM
[10] = target: T3, Ephrin type-B receptor 1 (Homo sapiens) (UniProt P54762); details: at 1 µM
T3 sequence (whole entry): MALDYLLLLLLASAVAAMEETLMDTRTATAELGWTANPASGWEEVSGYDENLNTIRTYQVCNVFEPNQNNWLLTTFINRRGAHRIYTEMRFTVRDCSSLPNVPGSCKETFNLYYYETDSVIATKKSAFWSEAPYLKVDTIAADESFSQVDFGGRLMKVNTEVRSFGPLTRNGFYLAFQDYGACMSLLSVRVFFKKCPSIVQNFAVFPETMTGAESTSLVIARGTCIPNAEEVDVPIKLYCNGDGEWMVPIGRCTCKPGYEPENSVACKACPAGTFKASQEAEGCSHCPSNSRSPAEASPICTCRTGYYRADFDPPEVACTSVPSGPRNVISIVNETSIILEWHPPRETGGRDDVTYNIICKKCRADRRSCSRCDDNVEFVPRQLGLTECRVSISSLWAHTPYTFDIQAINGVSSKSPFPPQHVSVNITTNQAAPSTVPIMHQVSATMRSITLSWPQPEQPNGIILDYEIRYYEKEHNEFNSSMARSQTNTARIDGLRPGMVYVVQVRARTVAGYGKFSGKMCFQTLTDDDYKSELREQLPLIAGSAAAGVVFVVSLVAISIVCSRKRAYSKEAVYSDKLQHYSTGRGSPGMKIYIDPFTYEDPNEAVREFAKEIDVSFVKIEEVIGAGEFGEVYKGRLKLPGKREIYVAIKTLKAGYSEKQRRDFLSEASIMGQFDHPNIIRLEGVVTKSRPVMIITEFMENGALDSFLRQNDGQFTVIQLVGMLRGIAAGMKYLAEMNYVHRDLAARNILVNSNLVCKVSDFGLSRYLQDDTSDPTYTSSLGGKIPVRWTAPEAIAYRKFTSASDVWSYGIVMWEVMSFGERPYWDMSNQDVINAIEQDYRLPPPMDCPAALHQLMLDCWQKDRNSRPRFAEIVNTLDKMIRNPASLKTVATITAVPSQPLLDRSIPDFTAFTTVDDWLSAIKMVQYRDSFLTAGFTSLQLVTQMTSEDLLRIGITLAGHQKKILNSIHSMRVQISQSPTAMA

CNc1cc2c(Nc3cccc(Br)c3)ncnc2cn1
residual activity [1]: 78%
residual activity [2]: 105%
residual activity [3]: 95%
residual activity [4]: 103%
residual activity [5]: 92%
residual activity [6]: 90%
residual activity [7]: 54%
residual activity [8]: 98%
residual activity [9]: 69%
residual activity [10]: 93%
